# L3MBTL1 inh: inhibitors of human L3MBTL1. AID 485360. AlphaScreen L3MBTL1–H3K9me1 peptide binding. Potency, µM (titrated, usually from 57.1 µM), inactives show at the highest dose activity, negative = inhibition, usual class: inhibitors. hit rate 0.66% among 230,000; further: on the % scale 0 is the no-effect control and ±100 the full control effect; nearly all actives have a fitted effect of over 60% in size
#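 AlphaScreen proximity signal between nickel-chelate acceptor and streptavidin donor beads (final 10 ug/mL) reports binding of 50 nM L3MBTL1 to 75 nM biotin-H3 K9me1 peptide; complex incubated with compounds 30 min at room temperature; cefsulodin titration as control.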
# HP1b chromo inh: HP1-beta chromodomain-methylated histone interaction inhibition. P83916. hit rate 0.56% among 390,000. AID 540317. Potency, µM (titrated, usually from 114 µM), for the others: at the top dose activity change, negative = inhibition, actives largely listed as inhibitors. AlphaScreen HP1-beta / biotin-H3K9me3 peptide binding; further: nearly all actives have a fitted effect of over 70% in size
# Target sequence (P83916 whole entry, looked up): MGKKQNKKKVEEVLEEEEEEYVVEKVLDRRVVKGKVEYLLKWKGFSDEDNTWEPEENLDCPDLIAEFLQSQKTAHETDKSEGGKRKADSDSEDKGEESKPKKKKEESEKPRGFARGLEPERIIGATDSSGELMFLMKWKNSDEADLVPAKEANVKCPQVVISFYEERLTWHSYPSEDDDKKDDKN
#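 HP1-beta protein (50 nM final) preincubated 30 min at room temperature with biotinylated H3(1-18)K9me3 peptide (50 nM) in PBS pH 7.4, 0.01% Tween-20, then compound added for 30 min. AlphaScreen streptavidin donor/nickel chelate acceptor beads (10 ug/mL final), 30 min dark, luminescence read.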
# JMJD2A Tudor: blocks the human JMJD2A Tudor domain. O75164. AlphaScreen JMJD2A-Tudor / H3K4me3 peptide binding. Potency, µM (highest dose often 114 µM), without a hit: at the highest dose activity change, negative = inhibition, usual class: inhibitors. hit rate 4.4% among 390,000. AID 504339; further: on the % scale 0 is the no-effect control and ±100 the full control effect; nearly all actives have a fitted effect of over 50% in size
# G9a block: G9a (human) methyltransferase inhibition; Q96KQ7; G9a H3K9 monomethylation, AlphaScreen, 2 h; AID 504332; hit rate 8.8% among 350,000; Potency, µM (doses to about 102 µM), for the others: at the highest dose activity, negative = inhibition, actives largely listed as inhibitors; further: on the % scale 0 is the no-effect control and ±100 the full control effect; nearly all actives have a fitted effect of over 75% in size
# Target sequence (Q96KQ7 913-1193 limits assumed): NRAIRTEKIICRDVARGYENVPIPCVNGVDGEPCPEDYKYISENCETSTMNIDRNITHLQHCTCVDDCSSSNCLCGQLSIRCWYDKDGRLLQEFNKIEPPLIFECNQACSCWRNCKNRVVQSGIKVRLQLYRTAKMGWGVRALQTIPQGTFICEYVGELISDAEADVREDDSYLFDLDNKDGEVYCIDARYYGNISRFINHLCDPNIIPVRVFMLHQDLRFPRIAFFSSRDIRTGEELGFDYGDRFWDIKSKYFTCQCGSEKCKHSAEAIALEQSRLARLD
#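 Compounds were preincubated with 20 nM G9a for 15 min, after which biotinylated H3K9 peptide (500 nM) and SAM (20 uM) started a 2 h room-temperature reaction. Monomethylated product was quantified by antibody-based AlphaScreen chemiluminescence.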
# BAZ2B inh: inhibitors of human BAZ2B bromodomain; Potency, µM (titrated, usually from 114 µM), inactives show top-dose activity change, negative = inhibition, usual class: inhibitors; hit rate 4.4% among 360,000; AlphaScreen BAZ2B-H3K14Ac peptide displacement; further: on the % scale 0 is the no-effect control and ±100 the full control effect; nearly all actives have a fitted effect of over 60% in size
#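 Inhibition is scored as reduced AlphaScreen emission. The BAZ2B/b-H3(5-23)K14Ac complex (50 nM each) in PBS pH 7.4, 0.01% Tween-20 meets compound (up to 110 uM) for 30 min at RT before bead addition.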
# * hit, by the source's call; ? = inconclusive; . = not tested or not shown; [ ] = remark or other dose. Most compounds without a hit are left out; they make up all but 11% or so of the library. The call rests on the fitted dose curve; in most records, active means well fitted inhibition curve with a large enough effect; inconclusive means small, poorly fitted or top-dose-only effect; inactive means no such curve, though single readings can be large or run the other way. Potency means the concentration at half of the fitted maximal effect.
SMILES,L3MBTL1 inh,HP1b chromo inh,JMJD2A Tudor,G9a block,BAZ2B inh
CC(=O)c1ccc(NC(=O)C(Cc2ccccc2)n2cccc2)cc1 (configuration not stated),.,7%,-18%[11.4 µM],?,-36%
CCN(CC)c1ccc(NC(=O)c2ccccc2)cc1S(=O)(=O)Nc1ccccc1OC,-3%,?,79µM*,1µM*,-36%
COc1cccc(/C=N/NC(=O)C(=O)N/N=C/c2cccc(OC)c2O)c1O,?,37%,100µM*,5%,50µM*
Cc1ccc(C)c(-n2cc[nH]c2=S)c1,-5%,22%,40µM*,2µM*,7%
S=C(NCc1ccc2[nH]c3c(c2c1)CCCC3)Nc1ccccc1,-9%,?,35µM*,?,32µM*
CCOc1ccc(OCCn2ccnc2)cc1,0%,?,5µM*,10µM*,50µM*
CCCCCCSc1nnc2[nH]c(=O)cc(N)n12,-4%,18%,-35%,1%[59 µM],1%
Cc1cccc(C(=O)N/N=C/c2ccccn2)c1,28%,7%,?,16µM*,3%
COc1ccccc1OCCCOc1cccc(/C=C2\SC(=O)NC2=O)c1,0%[2.29 µM],-2%,22µM*,-1%[0.501 µM],79µM*
COc1ccc(Cl)cc1NC(=O)c1noc2c1CCc1ccccc1-2,.,35%,-3%,6%[59 µM],-8%
CCc1ccccc1NC(=O)CN(Cc1ccccc1)S(=O)(=O)c1ccc2nc(C)sc2c1,.,31%,5%,4%[59 µM],-3%
Cc1[nH]ccc(=O)c1Cc1c(Cl)cccc1Cl,.,20%,-1%,2%,-2%
O=C(CSc1nc(-c2cccs2)cc(C(F)(F)F)n1)Nc1cc(OCC(F)(F)F)cc([N+](=O)[O-])c1,9%,-4%,22µM*,-17%[59 µM],-7%
COc1ccccc1C(=O)NC(=O)CSc1nc(C)cs1,-6%,28%,-4%,50µM*,0%
CCCCNc1nc2ccccc2c2nc(-c3ccccc3)nn12,.,122%,95%,116%[59 µM],79%
O=C(Cc1ccc(Br)cc1)NC1CCSC1=O (configuration not stated),.,20%,-15%,28%[59 µM],-4%
Cc1cccc(C(=O)Nc2nnc(-c3ccco3)o2)c1,4%,35%,?,5%,45µM*
Cc1cc(C)nc(NC2=NCC(=O)N2c2ccccc2)n1,-2%,4%,?,-41%[12.7 µM],-9%
Cc1nc(S(=O)(=O)NC2CCCCC2)c(C#N)c(C)c1Cl,11%,-13%,-2%[11.4 µM],79µM*,-24%
CNc1cc(C(F)(F)F)nc(-c2ccccn2)n1,-7%,31%,?,13%[59 µM],-1%
COC(=O)N/N=C/c1cc(Br)ccc1O,-8%,41%,-17%,-36%,5%
COc1ccc(/C=N/n2cc(-c3ccccc3)nc2N)cc1,-11%,9%,-34%,-1%[59 µM],1%
COc1cc(NC(=O)CC(c2ccc(C)cc2)N2Cc3ccccc3C2=O)cc(OC)c1 (configuration not stated),.,44%,-8%,?,-23%
Cc1ncoc1C(=O)N1CCc2c([nH]c3ccccc23)C1C1CCCCC1 (configuration not stated),-4%,-2%,?,.,25µM*
O=C1c2ccccc2C(=O)c2c(NCCc3ccc(O)cc3)ccc(NCCc3ccc(O)cc3)c21,.,.,.,1.8µM*,.
SMILES,L3MBTL1 inh,HP1b chromo inh,JMJD2A Tudor,G9a block,BAZ2B inh
Cc1ccc(CO/N=C/c2c(O)cc(C)oc2=O)cc1,4%,40%,?,32µM*,?
CCOc1ccccc1Nc1nc2ccccc2nc1NS(=O)(=O)c1ccc(Cl)cc1,.,22%,-4%,-9%[59 µM],4%
COc1ncc2nc(-c3cccs3)c(=O)n(CCc3ccccc3)c2n1,.,.,.,19%[0.501 µM],.
CCOC(=O)c1scc(-c2ccccc2)c1S(=O)(=O)N1CCN(c2ccc(Cl)cc2)CC1,.,28%,-15%,13µM*,-31%
Cn1cccc1CC(=O)N/N=C\c1ccccc1,-12%,7%,-19%,-43%,-31%
Cc1nc(SCC(=O)OC(C)(C)C)c2c3c(sc2n1)CCCC3,.,42%,12%,0%[59 µM],3%
Cc1cc(O)c(C(C)C)cc1N=Cc1ccc([N+](=O)[O-])cc1,.,50µM*,45µM*,.,.
Brc1ccccc1OCCNCc1ccccc1,.,?,?,7.9µM*,50µM*
COc1cc(OC)c(NC(=O)c2c(C)oc3nc(C)nc(N4CCOCC4)c23)cc1Cl,.,36%,-3%,-1%[59 µM],8%[57.1 µM]
O=C(CCCNC(=O)c1ccc(Cl)cc1)NCc1ccccc1F,.,-2%,-6%,3%,0%
Clc1cccc(-c2csc(-c3nc(-c4ccc(Br)s4)cs3)n2)c1,.,31%,11%,16%[59 µM],0%
Cc1cc(-c2ccco2)n(CC(=O)NCc2ccco2)n1,.,31%,-24%,50µM*,1%
COCCn1c(=O)c(-c2ccc(OC)cc2)nc2cnc(OC)nc21,.,.,.,0%[12.7 µM],.
CC1CCCCN1C(=O)COc1ccccc1F (configuration not stated),8%,-5%,56µM*,10%,8%

# Screens deposited in PubChem BioAssay by National Center for Advancing Translational Sciences (NCATS).
